Screening results from PubChem.
RAD52 anneal inh: blocks human RAD52 DNA annealing; inhibition, % at 18.7 µM; AID 651710; 0.46% of 360,000 active; recombinant RAD52 DNA annealing, FRET fluorescence;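 active = every replicate showing at least 50% inhibition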
Target sequence (P43351 whole entry, looked up): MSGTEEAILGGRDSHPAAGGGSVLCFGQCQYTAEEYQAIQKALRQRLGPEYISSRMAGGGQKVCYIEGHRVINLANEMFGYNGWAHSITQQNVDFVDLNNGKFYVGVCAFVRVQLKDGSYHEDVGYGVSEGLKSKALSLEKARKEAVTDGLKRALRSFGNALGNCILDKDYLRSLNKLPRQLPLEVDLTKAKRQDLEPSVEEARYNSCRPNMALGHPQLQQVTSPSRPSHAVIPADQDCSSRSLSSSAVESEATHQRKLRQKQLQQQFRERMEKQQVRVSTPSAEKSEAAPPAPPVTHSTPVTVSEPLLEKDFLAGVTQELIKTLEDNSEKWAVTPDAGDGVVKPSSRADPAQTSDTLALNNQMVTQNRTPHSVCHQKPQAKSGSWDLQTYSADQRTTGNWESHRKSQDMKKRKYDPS
INS-1E GSIS act: GLuc luminescence reporter in INS-1E cells, primary screen for activators of glucose-dependent secretion of insulin; 0.61% of 370,000 active; INS-1E GLuc reporter insulin secretion, 2-3 h; AID 743287; activation, % at 16.6 µM;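 active = lowest replicate activation of at least 40%, so every replicate reaches that level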
AF4-AF9 inh: inhibitors of human MLL-AF4/AF9 interaction; P42568; AlphaScreen, biotin-AF4 peptide binding to FLAG-AF9; inhibition, % at 10 µM; 0.47% of 350,000 active; AID 651704;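 active = every replicate reaching a set inhibition limit, whatever the replicate mean, cut at about 25% in these data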
RAD54 branch: inhibitors of human RAD54 branch migration. Q92698. RAD54 Holliday junction branch migration, FAM/BHQ fluorescence. inhibition, % at 10.4 µM. 0.14% of 360,000 active. AID 602329;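 active = mean normalized replicate activity at least 40 and at least half of replicates scoring 40 or more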;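 note: inhibitors cause a drop in the FAM fluorescence signal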
PGC1a acetyl inh: lowers PGC1a acetylation signal in U2OS cells. AlphaScreen anti-acetyl-lysine; with virally co-expressed GCN5 acetyltransferase. inhibition, % at 15.6 µM. 0.17% of 350,000 active. AID 651687;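 active = every replicate shows inhibition of at least 40%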
ERAP1 HTS inh: blocks human ERAP1 aminopeptidase activity; Q9NZ08; recombinant ERAP1, Leu-AMC fluorescence, 60 min; inhibition, % at 10.7 µM; 0.15% of 340,000 active;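 active = mean replicate inhibition of at least 30%, or all replicates individually reaching that 30% level; inactive = mean below 30% and not every replicate reaching it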
Hits are given with their value; 0 = inactive; ? = inconclusive; - = not tested or not shown; ! = not confirmed by another sample. An excerpt weighted towards active compounds, which were near 1.4% of everything screened.

SMILES | RAD52 anneal inh | INS-1E GSIS act | AF4-AF9 inh | RAD54 branch | PGC1a acetyl inh | ERAP1 HTS inh
Cc1ccc(NC(=O)Nc2ccc3c(c2)C(=O)N(C)[C@H]2CC[C@@H](CC(=O)O)O[C@@H]2CO3)cc1 | 0 | 0 | 0 | 0 | 0 | 0
COc1ccc2c3c([nH]c2c1)[C@H](CO)NCC31CCN(C(=O)Nc2ccc(F)cc2F)CC1 | 76.2 | 0 | 0 | - | 0 | 0
COc1ccc(/C=N/Nc2ncnc3c2[nH]c2ccccc23)c(OC)c1OC | - | 68 | - | 0 | 0 | -
C[C@H]1CN([C@@H](C)CO)C(=O)c2cc(C#CC3CCCCC3)cnc2O[C@@H]1CN(C)S(=O)(=O)c1cccc(F)c1 | 0 | 0 | 32 | 0 | 0 | 0
Cc1cc2[nH]c3c4ccccc4nc(C)c3c2cc1C | 83.3 | 270.9 | 0 | 91.2 | - | 0
COc1ccc(CNCc2ccncc2)c(OC)c1 | 0 | 0 | 0 | 0 | 0 | 0
CO[C@H]1CN(C)C(=O)c2ccc(NC(=O)Cc3ccccc3)cc2OC[C@H](C)NC[C@@H]1C | 0 | 0 | 0 | - | 0 | 0
CC(C)NC(=O)Nc1ccc2c(c1)CC(=O)N(C)C[C@H](C)[C@@H](CN(C)C(=O)NC(C)C)O2 | - | 0 | - | - | - | -
O=S(=O)(c1ccc(-c2ccccc2)cc1)N1C[C@@H]2N[C@H](C1)C2c1ccc(-c2ccncc2)cc1 (stereo partly drawn) | - | 0 | - | - | 0 | -
CCOC(=O)c1c(NC(=O)Cn2nc(C(F)(F)F)cc2C)sc(C)c1C | - | 61.3 | - | 0 | - | -
O=C1c2ccccc2C(=O)c2c(Nc3ccc(CCO)cc3)ccc(O)c21 | 0 | 0 | 50.3 | 0 | 0 | 0
C[C@H](CO)N1C[C@H](C)[C@@H](CN(C)CC2CCCC2)Oc2ncc(C#Cc3ccccn3)cc2C1=O | - | 0 | - | - | 0 | -
CCCN(C)C[C@H]1OCCCC[C@H](C)Oc2ccc(NS(=O)(=O)c3cn(C)cn3)cc2C(=O)N([C@H](C)CO)C[C@H]1C | - | 0 | - | - | 0 | -
C=CCNc1nc(Cl)nc(NCc2ccco2)n1 | 0 | 0 | 0 | 0 | ? | 0
Cc1cc(SCc2ccccc2)nc(=O)[nH]1 | - | - | - | 0 | 0 | -
Cc1ccc(-c2ccc(C3[C@@H]4CN(Cc5ccccc5)C[C@H]3N4)cc2)cc1 (stereo partly drawn) | - | 0 | - | - | - | -
O=C(CN1CCOCC1)N[C@H]1CC[C@H](CCNC(=O)C2CCC2)O[C@H]1CO | 0 | 0 | 43 | 0 | 0 | 0
COc1ccc(-c2ccc(C3[C@H]4CNC[C@@H]3N4C(=O)Nc3ccc(C(F)(F)F)cc3)cc2)cc1 (stereo partly drawn) | 66! | 0 | 0 | - | 0 | 0
COc1ccc2c3c([nH]c2c1)[C@H](CO)N(Cc1ccccc1)CC31CCN(C(=O)c2cccnc2)CC1 | - | 0 | - | - | - | -
NC(=S)NN=C1CCCCCCCCCC1 | 0 | 54.7 | 0 | 0 | 0 | 0
Cc1ccc(-c2nc(NCc3ccco3)c3ccccc3n2)cc1 | 0 | 0 | 0 | - | 0 | 0
COc1ccccc1NC(=O)N1CC(=O)N2[C@@H](CO)[C@H](c3ccc(C#CCC(C)C)cc3)[C@@H]2C1 | - | 0 | - | - | - | -
CC(=O)c1ccc2c(c1)N(CCCN1CCC(CCO)CC1)c1ccccc1S2 | 0 | 0 | 0 | 0 | 0 | 0
CCOc1ccc(N(C)c2ccc(/C=C3/SC(=S)NC3=O)cc2)cc1 | 0 | 0 | 0 | 0 | - | 0
CCN1/C(=C/C=C/C=C/C=C/c2sc3ccccc3[n+]2CC)Sc2ccccc21 | 0 | 0 | ? | 0 | 0 | 30.6
SMILES | RAD52 anneal inh | INS-1E GSIS act | AF4-AF9 inh | RAD54 branch | PGC1a acetyl inh | ERAP1 HTS inh
Cc1cc(C)n(-c2nc(SCC(=O)O)c3c4c(sc3n2)COC(C)(C)C4)n1 | 0 | 43.4 | 0 | - | - | -
CCOC(=O)c1cnc2c(C)c(C)ccc2c1NCCN1CCOCC1 | 0 | 0 | 0 | 0 | - | 0
CN(C)CC(=O)Nc1ccc2c(c1)[C@H]1C[C@H](CC(=O)N(C)C)O[C@@H](CO)[C@H]1O2 | - | 0 | - | - | - | -
COc1ccc(NS(=O)(=O)c2cc(NC(=O)CCNC(=O)c3ccco3)ccc2OC)cc1 | 0 | 0 | 25 | 0 | - | 0
Cc1cc2nc(-c3ccccc3O)[nH]c2cc1C | 0 | 40.1 | 0 | 0 | 0 | 0
CCOc1cc(N2CCOCC2)c(OCC)cc1NC(=O)C(C)Oc1ccccc1 (stereo not drawn) | 0 | 0 | 29 | 0 | 0 | 0
C=CCN1C(=O)c2n[nH]c(COC)c2C1c1ccc(F)cc1 (stereo not drawn) | 0 | 65 | 0 | - | - | 0
Cn1ccc2c(-c3ccccc3F)cc3c(c21)C1CCC3C1 (stereo not drawn) | 0 | 0 | 0 | 0 | 0 | 0
CN1C(=O)NC(c2ccc(O)cc2)C2=C1CN(c1ccccc1)C2=O (stereo not drawn) | 0 | 42.7 | 0 | 0 | 0 | 0
O=c1cc(SCc2ccccc2)nc[nH]1 | 0 | - | 38 | 0 | 0 | 0
CC(=O)c1cccc(N(CC(=O)NC2CCCCC2)C(=O)c2csnn2)c1 | 0 | 0 | 34 | 0 | - | 0
